Assay outcomes (PubChem)
CYP2C19 inh = blockers of cytochrome P450 2C19 activity – biochemical, luminescence, ADME assay, primary screen. inhibition, % at 5 µM. P33261. CYP2C19 Supersomes, luciferin-H EGE luminescence, 30 min. 96,000 compounds, 21% hits;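 active = CYP2C19 inhibition above a set limit at 5 µM in the primary screen, cut at about 50% in these data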;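 note: plate controls were negative control wells for no effect and 2.5 mM tranylcypromine positive control for full effect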
CYP2C9 inh = blockers of cytochrome P450 2C9 activity – biochemical, luminescence, ADME assay, primary screen; P11712; inhibition, % at 5 µM; 96,000 compounds, 20% hits; CYP2C9 Supersomes, luciferin-H conversion;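 active = blocking of liver enzyme CYP2C9 beyond about 50% at 5 µM, limit read from the data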
Target sequence (P11712 whole entry, looked up): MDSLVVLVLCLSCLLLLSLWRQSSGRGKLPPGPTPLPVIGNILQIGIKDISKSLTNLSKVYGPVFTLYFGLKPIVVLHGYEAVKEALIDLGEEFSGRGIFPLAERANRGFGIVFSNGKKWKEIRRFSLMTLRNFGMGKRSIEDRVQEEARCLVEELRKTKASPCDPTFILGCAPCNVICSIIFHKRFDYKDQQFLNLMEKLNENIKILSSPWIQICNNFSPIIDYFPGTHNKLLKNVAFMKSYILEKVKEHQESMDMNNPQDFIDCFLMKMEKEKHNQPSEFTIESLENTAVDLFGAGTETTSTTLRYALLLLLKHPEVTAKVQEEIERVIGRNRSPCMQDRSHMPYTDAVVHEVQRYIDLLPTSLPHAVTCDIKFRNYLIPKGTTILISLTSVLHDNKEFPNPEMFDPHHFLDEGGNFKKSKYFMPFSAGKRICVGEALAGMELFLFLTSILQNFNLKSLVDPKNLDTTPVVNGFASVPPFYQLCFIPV
CYP2C19 act = human CYP2C19 activators, primary screen, biochemical, luminescence; Cytochrome P450 2C19 (Homo sapiens), P33261; recombinant CYP2C19, luciferin-H EGE luminescence; active compounds read high; 0 = fully inhibited enzyme, 1 = untreated enzyme; activation factor at 5 µM; AID 1025, 2008; 96,000 tested, under 10 active;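 active = activation factor of at least 2 at 5 µM in the primary screen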;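 note: 0 = wells with 2.5 mM tranylcypromine and 1 = vehicle-only wells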
E-sel TNF inh = E-selectin induction blockers in HUVEC – imaging, immunofluorescence, high content, primary screen. inhibition, % at 2 µM. AID 1246, 2008. HUVEC TNFa-induced E-selectin immunofluorescence. 120,000 compounds, 0.71% hits;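 active = inhibition above the batch mean plus 3 SD, and confirmed as a hit on visual image review, cut at about 43% in these data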;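 note: 0% = TNF-stimulated DMSO wells and 100% = unstimulated control wells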
CYP2C9 activ = human CYP2C9 activators, primary screen, biochemical, luminescence; Cytochrome P450 2C9 (Homo sapiens), P11712; recombinant CYP2C9, luciferin-H conversion; active compounds read high; factor 1 = untreated enzyme, 0 = blocked; AID 1024, 2008; activation factor at 5 µM; 96,000 compounds, 1.4% hits;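 active = activation factor of 2 or more for CYP2C9 at a 5 µM dose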;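 note: 0 = sulfaphenazole-blocked wells and 1 = vehicle-only wells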
F-actin modifier = modifiers of F-actin cytoskeleton organization, primary screen, imaging, HUVEC, phalloidin staining, high-content imaging; 91,000 compounds, 0.18% hits; inhibition, % at 2 µM; HUVEC TNFa F-actin phalloidin imaging;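 active = inhibition above the batch mean plus 3 SD and confirmed as a hit by visual image inspection, cut at about 30% in these data, passing the limit was not always enough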
Starred values were filed as active, the others as inactive; . = not tested or not shown. Compounds with a hit are over-represented: about 22% of the library has one in this group of screens.

SMILES	CYP2C19 inh	CYP2C9 inh	CYP2C19 act	E-sel TNF inh	CYP2C9 activ	F-actin modifier
CCN=C1SC(CC(=O)NC(C)c2ccccc2)C(=O)N1CC (stereo not given)	.	.	.	13	.	.
C/C(=N\Nc1cc(-c2ccccc2)nc(-c2ccccc2)n1)c1ccc(O)c(C)c1	.	.	.	80*	.	.
Cc1nnc(SCC(=O)Nc2nc(-c3ccccc3)cs2)n1N	-2	-6	1	7	1.1	16
CCOc1ccccc1NC(=O)CN(C)S(=O)(=O)c1cnc[nH]1	.	.	.	22	.	.
N#Cc1ccc(CSc2nnc(-c3ccccc3)n2Cc2ccco2)cc1	12	42	0.9	-1	0.6	-9
Cc1ccc(C)c(N2CCN(C(=O)c3ccccc3Br)CC2)c1	.	.	.	-23	.	.
O=C(NCc1ccco1)c1sc(=S)n2c1[nH]c(=O)c1ccccc12	29	99*	0.7	.	0	-6
CN(C(=O)c1ccc(-c2nn(C)c(=O)c3ccccc23)cc1)c1ccccc1	47	62*	0.5	5	0.4	-13
COc1ccc(NS(=O)(=O)c2cccc(C(=O)OCC(=O)Nc3cc(C)on3)c2)cc1	10	71*	0.9	-17	0.3	2
CCOC(=O)CC(/C(C)=N\O)c1ccccc1 (stereo not given)	51*	-4	0.5	.	1	10
CC(=O)N1CCN(C(=S)c2ccc(N(C)C)cc2)CC1	16	8	0.8	25	0.9	-14
CSCCC(NC(=O)OC(C)(C)C)C(=O)Oc1ccc2c(=O)c(-c3ccc4c(c3)OCCO4)coc2c1 (stereo not given)	18	0	0.8	43	1	13
COc1ccc(C(C(=O)NC(C)(C)C)N(CC2CCCO2)C(=O)CCC(=O)Nc2cc(C)on2)cc1 (stereo not given)	51*	84*	0.5	.	0.2	-12
COc1ccc(CCn2c(-c3ccco3)nc3nc4ccccc4nc32)cc1	83*	82*	0.2	9	0.2	1
Cn1c(Br)nc2c1c(=O)n(CC(O)COc1ccccc1)c(=O)n2C (stereo not given)	86*	11	0.1	.	0.9	18
O=C(NC(NC1CCS(=O)(=O)C1)C(=O)c1cccs1)c1ccccc1 (stereo not given)	99*	69*	0	-7	0.3	-2
O=C(Nc1ccc(Cl)cc1)c1ccc2c(c1)OCO2	32	-2	0.7	-14	1	1
Cc1ccccc1-n1nc(C)c2cc(C(=O)N3CCN(S(=O)(=O)c4ccc(Cl)cc4)CC3)sc21	47	66*	0.5	-27	0.3	11
CC(=O)C(C(C)=O)c1c(Cl)c(O)c(O)c2c(C(=O)c3ccccc3)coc12	9	86*	0.9	-3	0.1	27
Cc1ccc2c(CC(=O)N3CCN(S(=O)(=O)c4cccs4)CC3)coc2c1	92*	80*	0.1	-18	0.2	4
CCN(CC)S(=O)(=O)c1ccc2[nH]c(=O)cc(C(=O)Nc3cccc(C(C)=O)c3)c2c1	.	.	.	68*	.	.
CCOc1cc(C)c(S(=O)(=O)NC2CCCCC2)cc1C	72*	44	0.3	8	0.6	-13
COc1ccc(N(CC(=O)NCCSc2ccccn2)S(C)(=O)=O)cc1Cl	55*	60*	0.5	.	0.4	-2
C=CCNc1nc(-c2ccc(O)c(C(N)=O)c2)cs1	75*	11	0.3	-7	0.9	0
CC(C)(C)c1ccc(S(=O)(=O)Nc2ccc(Cc3ccncc3)cc2)cc1	.	.	.	29	.	.
SMILES	CYP2C19 inh	CYP2C9 inh	CYP2C19 act	E-sel TNF inh	CYP2C9 activ	F-actin modifier
O=S(=O)(/N=C(/Nc1cccc2ccccc12)c1ccccc1)c1cccs1	90*	84*	0.1	-7	0.2	18
COC(=O)c1sc2ccccc2c1NC(=O)c1ccc(S(=O)(=O)N2CCCCC2C)cc1 (stereo not given)	.	.	.	-1	.	.
COc1ccc(C(=O)CSc2nc3ccccc3n2CC(=O)NC(C)(C)C)cc1	40	72*	0.6	20	0.3	10
CCOC(=O)c1c(-c2cccs2)csc1NC(=O)CN(CC)CC	38	75*	0.6	2	0.2	11
O=C(NC(=S)Nc1ccc(N2CCCCC2)cc1)c1ccc2c(c1)OCCO2	.	.	.	15	.	.
Cc1cc(NC(=O)CSc2nnc3c4c(C)c(C)sc4ncn23)no1	36	56*	0.6	69*	0.4	-2
Cc1cc(-c2ccccc2)n(-c2ccc(C(=O)N3CCN(c4ncccn4)CC3)cc2)n1	24	61*	0.8	-10	0.4	9
CC(C)CN(CC(C)C)c1nnc(NC(=O)Cn2c(=O)oc3ccccc32)s1	0	1	1	13	1	3
Cc1ccn2cc(CCNC(=O)CC3CCCCC3)nc2c1	.	.	.	-3	.	.
O=C(O)CCC(=O)Nc1ccccc1C(=O)NC1CCCCC1	-20	-13	1.2	-8	1.1	0
COc1ccc(CSc2nnc(CNS(C)(=O)=O)o2)cc1	-30	-31	1.3	22	1.3	12
FC(F)(F)c1cccc(NC(=S)N2CCN(c3cccc(C(F)(F)F)c3)CC2)c1	2	1	1	-32	1	-20
CCOC(=O)c1ccc(Nc2cc(C)nc(C)c2C(=O)OCC)cc1	89*	52*	0.1	-6	0.5	-9
CCc1ccc2[nH]c3nc(SCC(=O)NNC(=O)c4ccc(C(C)(C)C)cc4)nnc3c2c1	3	-5	1	-41	1.1	-5
COc1ccccc1N(CC(=O)Nc1ccc2c(c1)OCO2)S(=O)(=O)c1ccccc1	80*	100*	0.2	.	0	-7
COCCCNS(=O)(=O)c1ccc(Cl)c(C(F)(F)F)c1	.	.	.	-2	.	.
O=c1cc(Cl)c(-c2ccccc2)n[nH]1	-16	-14	1.2	5	1.1	-3
C/C(N)=C(/C#N)C(=O)CSc1ccccc1F	.	.	.	-8	.	.
CO/C([O-])=N/c1c[n+](-c2ccc(Cl)cc2)no1	18	10	0.8	59*	0.9	30
CCc1ccc(NS(=O)(=O)c2ccc(OC)c(C)c2)cc1	78*	80*	0.2	.	0.2	-16
COC(=O)c1c(C)[nH]c(C(=O)CC#N)c1C	.	.	.	22	.	.
O=C(Cn1c(-c2cncs2)nc2ccccc21)NCc1ccccc1	80*	22	0.2	-7	0.8	0
CC(C)C(C)(C#N)NC(=O)CSc1ncnc2sc(-c3ccccc3)cc12 (stereo not given)	96*	83*	0	-4	0.2	1
